From PubChem BioAssay (Tox21)
Where “and” joins values, the source holds several entries; their conditions need not be identical. Identical values can stand only once. Inconclusive results are not listed. The source holds several records for some structures; these can differ, active in one and inactive in another. Calls of active or inactive are those of the source. Unless noted, calls follow the shape of the dose curve; as a rule, active = well fitted curve in the direction sought with a large enough effect in the repeat runs; inconclusive = weak or mixed curves; inactive = no such curve, though single readings can be large; an effect the other way counts as inactive or inconclusive.

Key:
[1] = target: Progesterone receptor (Homo sapiens) (UniProt P06401); experiment: qHTS assay to identify small molecule agonists of the progesterone receptor (PR) signaling pathway (AID 1346784; calls by dose curve; also: nearly all actives have a fitted effect of over 30% in size)
Progesterone receptor (Homo sapiens), sequence (P06401 whole entry, looked up): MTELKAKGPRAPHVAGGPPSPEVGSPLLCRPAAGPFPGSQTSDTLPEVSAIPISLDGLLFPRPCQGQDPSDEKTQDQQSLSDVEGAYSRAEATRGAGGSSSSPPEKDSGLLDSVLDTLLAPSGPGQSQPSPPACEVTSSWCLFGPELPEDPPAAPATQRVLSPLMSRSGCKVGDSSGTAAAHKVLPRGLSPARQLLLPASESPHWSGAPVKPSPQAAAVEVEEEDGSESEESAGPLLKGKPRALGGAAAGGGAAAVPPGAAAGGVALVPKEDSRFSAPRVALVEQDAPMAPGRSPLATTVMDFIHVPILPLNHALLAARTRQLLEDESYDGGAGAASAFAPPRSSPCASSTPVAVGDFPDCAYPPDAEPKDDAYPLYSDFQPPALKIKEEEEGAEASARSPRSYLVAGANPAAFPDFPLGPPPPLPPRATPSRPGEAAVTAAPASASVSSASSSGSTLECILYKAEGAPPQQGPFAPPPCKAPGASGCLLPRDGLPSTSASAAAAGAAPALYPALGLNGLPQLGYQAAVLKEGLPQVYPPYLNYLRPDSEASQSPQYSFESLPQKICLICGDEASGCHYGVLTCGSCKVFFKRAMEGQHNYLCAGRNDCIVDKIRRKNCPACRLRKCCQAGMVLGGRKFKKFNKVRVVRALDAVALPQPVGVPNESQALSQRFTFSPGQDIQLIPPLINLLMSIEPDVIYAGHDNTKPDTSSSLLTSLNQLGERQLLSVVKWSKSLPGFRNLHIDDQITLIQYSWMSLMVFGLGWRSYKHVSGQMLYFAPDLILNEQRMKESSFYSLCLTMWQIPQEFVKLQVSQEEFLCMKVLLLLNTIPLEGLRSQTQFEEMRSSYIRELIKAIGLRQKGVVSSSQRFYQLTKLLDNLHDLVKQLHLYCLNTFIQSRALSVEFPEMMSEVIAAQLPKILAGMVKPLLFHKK
Procedure, shortened: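 The screen uses PR-UAS-bla HEK 293T cells in charcoal-stripped serum (2%). Compounds are applied for 16 hr at 37C after a 6 hr pre-incubation, and reporter activity is detected with a FRET beta-lactamase substrate after 2 hr at room temperature.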

[2] = qHTS assay to identify small molecule antagonists of the TGF-beta/Smad signaling pathway - cell viability counter screen (AID 1346824); also: nearly all actives have a fitted effect of over 50% in size
Procedure, shortened: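 SBE-bla HEK 293T cells, incubated overnight, then compound plus 0.25 ng/mL TGF-beta1 (stock added) for 5 hr at 37 C. Viability was read in the same wells by CellTiter-Glo luminescence after 30 min at room temperature.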

[3] = qHTS assay to identify small molecule agonists of the TGF-beta/Smad signaling pathway - cell viability counter screen (AID 1346829); also: top concentration of the series differs between compounds; nearly all actives have a fitted effect of over 45% in size
Procedure, shortened: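 HEK 293T SBE-bla line, 5 hr compound exposure at 37 C, multiplexed CellTiter-Glo viability read by luminescence.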

[4] = qHTS assay to identify small molecule agonists of the TGF-beta/Smad signaling pathway (AID 1346859; active = well fitted activation curve with a large enough effect in the signal ratio in the repeat runs, not every such curve was filed as active; the % refers to the signal ratio; also: series mostly up to about 77 µM)
Procedure, shortened: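 Dual-wavelength fluorescence (460/530 nm emission) quantified beta-lactamase expression under the Smad binding element in HEK 293T cells following 5 hr compound treatment at 37 C.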

[5] = target: Thyrotropin-releasing hormone receptor (Homo sapiens) (UniProt P34981); experiment: qHTS assay to identify small molecule antagonists of the thyrotropin-releasing hormone receptor (TRHR) signaling pathway (AID 1346877; active = well fitted inhibition curve with a large enough effect in the repeat runs, not every such curve was filed as active; also: series mostly up to about 51 µM)
Thyrotropin-releasing hormone receptor (Homo sapiens), sequence (P34981 whole entry, looked up): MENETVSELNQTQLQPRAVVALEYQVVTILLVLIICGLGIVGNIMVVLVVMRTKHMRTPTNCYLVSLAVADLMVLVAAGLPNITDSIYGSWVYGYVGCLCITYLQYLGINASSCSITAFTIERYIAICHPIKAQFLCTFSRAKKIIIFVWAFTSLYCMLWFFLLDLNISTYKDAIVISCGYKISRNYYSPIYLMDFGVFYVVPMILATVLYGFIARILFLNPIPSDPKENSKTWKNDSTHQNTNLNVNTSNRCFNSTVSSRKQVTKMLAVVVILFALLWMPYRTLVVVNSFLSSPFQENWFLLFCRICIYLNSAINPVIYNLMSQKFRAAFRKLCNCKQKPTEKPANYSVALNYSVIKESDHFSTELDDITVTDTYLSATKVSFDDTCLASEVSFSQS
Procedure, shortened: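 Antagonism is measured as suppression of the calcium response to 1 nM TRH in TRHR-HEK293 cells that have been dye-loaded for 2 h at 37 °C after overnight plating. Each compound is tested at 15 concentrations in triplicate.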

[6] = target: Thyrotropin-releasing hormone receptor (Homo sapiens) (UniProt P34981); experiment: qHTS assay to identify small molecule agonists of the thyrotropin-releasing hormone receptor (TRHR) signaling pathway (AID 1346891; calls by dose curve;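 also: HEK293 cells expressing TRHR with calcium dye readout; series mostly up to about 58 µM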)
Procedure, shortened: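 Kinetic fluorescence (3 min, 1 s intervals) reported intracellular calcium after compound transfer onto TRHR-Hek293 cells pre-loaded with dye for 2 h at 37 °C.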

[7] = Human pregnane X receptor (PXR) small molecule agonists, qHTS cell viability counter screen (AID 1346977); also: nearly all actives have a fitted effect of over 50% in size
Procedure, shortened: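 HepG2 cells stably carrying the PXR-Luc reporter are cultured with 5% charcoal-stripped FBS and treated with compounds for 24hr. CellTiter-Fluor is added at 23hr and fluorescence is read after 1hr.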

[8] = Caspase-3/7 induction in HepG2 cells by small molecules, qHTS assay (AID 1346978); also: nearly all actives have a fitted effect of over 15% in size; also: potency is read from the fitted curve at half-maximal effect
Procedure, shortened: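 Wild-type HepG2 cells, 2,000/well, settled 5 hr at 37 C and 5% CO2, then compound-treated for 17 hr; caspase-3/7 activity read by luminescent Caspase-Glo 3/7 after 30 min at room temperature.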

[9] = Caspase-3/7 induction in CHO-K1 cells by small molecules, qHTS cell viability counter screen (AID 1346979); also: nearly all actives have a fitted effect of over 35% in size; also: potency is read from the fitted curve at half-maximal effect
Procedure, shortened: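 Seeding: 1,500 CHO-K1 cells/well. Rest: 5hr, 37C. Treatment: compounds in DMSO, 16hr. Read: CellTiter-Fluor, 1hr, fluorescence.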

[10] = Caspase-3/7 induction in CHO-K1 cells by small molecules, qHTS assay (AID 1346980); also: nearly all actives have a fitted effect of over 15% in size
Procedure, shortened: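 Wild-type CHO-K1 cells exposed to compounds for 17hr at 37 C, 5% CO2. Caspase-3/7 activity then measured by Caspase-Glo 3/7 luminescence after 30min at room temperature.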

[11] = Caspase-3/7 induction in HepG2 cells by small molecules, qHTS cell viability counter screen (AID 1346981); also: series mostly up to about 92 µM; nearly all actives have a fitted effect of over 30% in size
Procedure, shortened: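 Cell viability is measured as a cytotoxicity counter screen alongside the Caspase-Glo 3/7 readout in identical wells. Wild-type HepG2 cells are treated with test compounds for 16 hr at 37 C before CellTiter-Fluor addition and a 1-hr incubation.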

[12] = target: Cytochrome P450 2D6 (Homo sapiens) (UniProt P10635); experiment: Cytochrome P450 Family 2 Subfamily D Member 6 (CYP2D6) small molecule antagonists: luciferase reporter qHTS assay (AID 1671196); also: nearly all actives have a fitted effect of over 50% in size; also: potency is read from the fitted curve at half-maximal effect
Cytochrome P450 2D6 (Homo sapiens), sequence (P10635 whole entry, looked up): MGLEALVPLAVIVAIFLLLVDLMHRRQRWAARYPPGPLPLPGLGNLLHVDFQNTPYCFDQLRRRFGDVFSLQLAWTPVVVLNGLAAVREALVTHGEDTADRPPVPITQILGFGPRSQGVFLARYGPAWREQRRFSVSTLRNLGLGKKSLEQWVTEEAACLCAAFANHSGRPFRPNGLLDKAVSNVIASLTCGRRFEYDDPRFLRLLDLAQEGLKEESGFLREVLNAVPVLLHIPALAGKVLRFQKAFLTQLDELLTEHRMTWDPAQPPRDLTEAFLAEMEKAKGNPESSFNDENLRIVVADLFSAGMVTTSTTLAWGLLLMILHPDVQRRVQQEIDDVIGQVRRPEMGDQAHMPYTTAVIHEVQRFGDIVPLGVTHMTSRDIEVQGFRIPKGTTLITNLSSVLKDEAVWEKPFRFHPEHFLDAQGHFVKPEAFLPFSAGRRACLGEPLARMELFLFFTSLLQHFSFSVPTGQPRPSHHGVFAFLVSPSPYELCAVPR
Procedure, shortened: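 Enzyme and proluciferin substrate were first combined with test chemical for 10 min at room temperature. Adding NADPH regeneration solution started a 1 h reaction, stopped with luciferin detection reagent and read by luminescence 20 min later.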

[13] = target: Progesterone receptor (Homo sapiens) (UniProt P06401); experiment: qHTS assay to identify small molecule antagonists of the progesterone receptor (PR) signaling pathway (AID 1346795; active = well fitted inhibition curve with a large enough effect in the signal ratio in the repeat runs, not every such curve was filed as active; the % refers to the signal ratio)
Procedure, shortened: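 After 6 hr plating at 37C in 2% stripped-serum medium, PR-UAS-bla HEK293T cells got compounds, then 1 nM R5020. Sixteen hours later, LiveBLAzer substrate was applied for 2 hr at room temperature and fluorescence was recorded.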

[14] = qHTS assay to identify small molecule antagonists of the progesterone receptor (PR) signaling pathway - cell viability counter screen (AID 1346798); also: series mostly up to about 92 µM; nearly all actives have a fitted effect of over 50% in size
Procedure, shortened: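 Viability was determined by ATP-based luminescence (CellTiter-Glo) in PR-UAS-bla HEK293T cells cultured in 2% charcoal-stripped serum and incubated 16 hr with compounds under R5020 stimulation.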

[15] = target: Nuclear receptor subfamily 1 group I member 2 (Rattus norvegicus) (UniProt Q9R1A7); experiment: Rat pregnane X receptor (rPXR) activation by small molecules, qHTS assay (AID 1346983); conditions: rPXR luciferase reporter cells, One-Glo luminescence, 24 h; max activation: stronger effect = higher value; also: nearly all actives have a fitted effect of over 20% in size
Nuclear receptor subfamily 1 group I member 2 (Rattus norvegicus), sequence (Q9R1A7 whole entry, looked up): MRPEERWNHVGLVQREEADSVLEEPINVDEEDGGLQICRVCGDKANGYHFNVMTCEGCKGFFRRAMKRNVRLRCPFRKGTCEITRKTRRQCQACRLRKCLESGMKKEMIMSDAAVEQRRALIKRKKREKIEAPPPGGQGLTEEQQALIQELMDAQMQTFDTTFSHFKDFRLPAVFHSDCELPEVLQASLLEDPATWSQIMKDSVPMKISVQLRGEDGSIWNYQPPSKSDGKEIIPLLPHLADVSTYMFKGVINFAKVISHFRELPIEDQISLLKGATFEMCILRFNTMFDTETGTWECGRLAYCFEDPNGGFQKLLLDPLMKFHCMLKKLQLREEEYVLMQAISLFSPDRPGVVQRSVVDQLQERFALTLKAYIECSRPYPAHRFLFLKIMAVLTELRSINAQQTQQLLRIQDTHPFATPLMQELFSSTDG
Procedure, shortened: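 Cell-based rPXR activation assay: rPXR cells, 2,000 per well, rested 5hr at 37 C, then exposed to compounds in DMSO for 24 hr at 37 C. Luciferase activity read by One-Glo luminescence after 30 min at room temperature.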

[16] = target: Nuclear receptor subfamily 1 group I member 2 (Homo sapiens) (UniProt O75469); experiment: CYP3A4 induction through human pregnane X receptor (PXR) by small molecules, qHTS assay (AID 1346984); also: nearly all actives have a fitted effect of over 40% in size
Nuclear receptor subfamily 1 group I member 2 (Homo sapiens), sequence (O75469 whole entry, looked up): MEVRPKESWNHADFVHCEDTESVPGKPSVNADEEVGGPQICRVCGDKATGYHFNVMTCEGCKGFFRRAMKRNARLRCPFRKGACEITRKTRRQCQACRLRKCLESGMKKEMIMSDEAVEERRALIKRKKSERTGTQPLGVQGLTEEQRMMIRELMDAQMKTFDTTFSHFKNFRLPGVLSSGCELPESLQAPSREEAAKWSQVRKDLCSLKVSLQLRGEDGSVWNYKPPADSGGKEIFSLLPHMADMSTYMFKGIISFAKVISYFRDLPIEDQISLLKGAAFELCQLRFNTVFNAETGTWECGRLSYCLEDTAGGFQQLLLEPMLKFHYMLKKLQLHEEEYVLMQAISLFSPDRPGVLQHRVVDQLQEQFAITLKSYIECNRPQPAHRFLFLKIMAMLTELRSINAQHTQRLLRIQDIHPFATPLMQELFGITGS
Procedure, shortened: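 Quantitative HTS in DPX-2 cells, i.e. HepG2 transfected with PXR response element and CYP3A4-promoter luciferase. Compounds in DMSO incubated 24hr at 37C; then P450-Glo CYP3A4 substrate, 3uM final, 3hr; One-Glo luminescence.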

[17] = target: Nuclear receptor subfamily 1 group I member 2 (Homo sapiens) (UniProt O75469); experiment: Human pregnane X receptor (PXR) activation by small molecules, qHTS assay (AID 1346985); also: nearly all actives have a fitted effect of over 40% in size
Procedure, shortened: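 DPX-2 cells (HepG2 co-transfected with a PXR response element and a CYP3A4-promoter luciferase construct) were seeded at 2,000 per well, rested 5 hr at 37C, then exposed to DMSO-dissolved compounds for 24 hr. Activation was read as luciferase luminescence.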

[18] = qHTS assay to identify small molecule agonists of the progesterone receptor (PR) signaling pathway - cell viability counter screen (AID 1346799; calls by dose curve; also: nearly all actives have a fitted effect of over 45% in size)
Procedure, shortened: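 Viability was scored by ATP luminescence (CellTiter-Glo, 30 min, room temperature) in the same wells used for the reporter readout, after 16 hr compound exposure of PR-UAS-bla HEK293T cells.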

[19] = target: Nuclear receptor subfamily 1 group I member 2 (Homo sapiens) (UniProt O75469); experiment: Human pregnane X receptor (PXR) small molecule agonists, qHTS assay (AID 1346982); also: nearly all actives have a fitted effect of over 35% in size; also: potency is read from the fitted curve at half-maximal effect
Procedure, shortened: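 Cells: HepG2 stably carrying PXR-Luc. Medium held 5% charcoal-stripped FBS. Compounds in DMSO added after 5 hr plating, incubated 24 hr, then luminescence quantified with ONE-Glo.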
% is scaled to controls: 0 for no effect and ±100 for the full control effect.

C[C@]12CC[C@@H]3c4ccc(O)cc4CC[C@H]3[C@@H]1CC[C@H]2O
active: Potency [8] 11.1 µM | Potency [9] 49.4 µM and 54.5 µM
inactive: Potency [1] | Potency [2] | Potency [3] | outcome [4] | Potency [5] | Potency [6] | Potency [7] | Potency [10] | Potency [11] | Potency [12]

FC(F)(F)C(Cl)Br (stereo not given)
inactive: Potency [1] | Potency [13] | Potency [14] | Potency [2] | Potency [3] | outcome [4] | Potency [7] | Potency [8] | Potency [9] | Potency [10] | max activation [15] -0.375% | Potency [16] | Potency [17]

C[N+](C)(C)CCO
inactive: Potency [1] | Potency [13] | Potency [14] | Potency [18] | Potency [2] | Potency [3] | outcome [4] | Potency [7] | Potency [8] | Potency [9] | Potency [10] | Potency [11] | Potency [12]

CC(C)(Oc1ccc(Cl)cc1)C(=O)O
inactive: Potency [1] | Potency [13] | Potency [14] | Potency [18] | Potency [2] | Potency [3] | outcome [4] | Potency [7] | Potency [8] | Potency [9] | Potency [10] | Potency [11] | Potency [19]

CCCCCCCC/C=C\CCCCCCCC(=O)O
inactive: Potency [14] | Potency [18] | Potency [2] | Potency [3] | outcome [4] | Potency [5] | Potency [6] | Potency [7] | Potency [8] | Potency [9] | Potency [10] | Potency [11] | max activation [15] -0.693% | Potency [16] | Potency [17] | Potency [12]

COC(=O)c1ccc(C)cc1
inactive: Potency [1] | Potency [13] | Potency [14] | Potency [2] | Potency [3] | outcome [4] | Potency [5] | Potency [6] | Potency [7] | Potency [8] | Potency [9] | Potency [10] | Potency [11] | Potency [19] | Potency [12]

C=C1C[C@H]2[C@@H]3C=C(C)C4=CC(=O)CC[C@]4(C)[C@H]3CC[C@]2(C)[C@@]1(OC(C)=O)C(C)=O
inactive: Potency [13] | Potency [2] | Potency [3] | outcome [4] | Potency [5] | Potency [6] | Potency [7] | Potency [8] | Potency [10] | Potency [11] | Potency [16] | Potency [17] | Potency [12]
active: Potency [19] 31.3 µM

CCCCCC1C(=O)CCC1CC(=O)OC (stereo not given)
inactive: Potency [1] | Potency [13] | Potency [14] | Potency [2] | Potency [3] | outcome [4] | Potency [5] | Potency [6] | Potency [7] | Potency [8] | Potency [9] | Potency [10] | Potency [11] | Potency [12]

O=C(O)COCCN1CCN(C(c2ccccc2)c2ccc(Cl)cc2)CC1 (stereo not given)
inactive: Potency [1] | Potency [13] | Potency [14] | Potency [2] | Potency [3] | outcome [4] | Potency [5] | Potency [6] | Potency [7] | Potency [8] | Potency [9] | Potency [10] | Potency [11] | max activation [15] 1.59% | Potency [17]

Cc1ccc(N)c([N+](=O)[O-])c1
inactive: Potency [1] | Potency [14] | Potency [18] | Potency [2] | Potency [3] | outcome [4] | Potency [5] | Potency [6] | Potency [7] | Potency [8] | Potency [9] | Potency [10] | Potency [11] | Potency [19]
39.4 µM (active) and inactive: Potency [12]

NC[C@H](O)c1ccc(O)c(O)c1
inactive: Potency [1] | Potency [13] | Potency [14] | Potency [18] | Potency [2] | Potency [3] | outcome [4] | Potency [7] | Potency [8] | Potency [9] | Potency [10] | max activation [15] -0.838% | Potency [16] | Potency [17] | Potency [12]

CCC(Cc1c(I)cc(I)c(N)c1I)C(=O)O (stereo not given)
inactive: Potency [1] | Potency [13] | Potency [14] | Potency [2] | Potency [3] | outcome [4] | Potency [5] | Potency [6] | Potency [7] | Potency [8] | Potency [9] | Potency [10] | max activation [15] -1.5% | Potency [16] | Potency [17]

Nc1cc(Cl)c(N)c(Cl)c1
active: Potency [19] 68 µM and 54.5 µM | Potency [12] 25 µM
inactive: Potency [1] | Potency [13] | Potency [14] | Potency [2] | Potency [3] | outcome [4] | Potency [5] | Potency [6] | Potency [7] | Potency [8] | Potency [9] | Potency [10] | Potency [11]
